Assay results from PubChem BioAssay AID1159580 (chemical genetic matrix, 2015).
Among all 5,500 compounds or so, about 2,000 (36%) were called active. Not shown: some 18% with an inconclusive outcome. Cut-off read from the data, not from the text of the source: active = normalized growth mostly below about 0.91 (no sharp cut-off); inconclusive = no clear call, values can overlap the other calls; inactive = mostly above about 0.92. Some of the results follow.

Assay: chemical genetic growth profiling, strain panel (AID 1159580);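 note: tested at 20 µM; growth read once vehicle control cultures reached saturation at 30 °C; 1 = growth at the plate median or of vehicle wells; lower values mean less growth of the strain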
Conditions: S. cerevisiae deletion strains, growth OD

Measured: normalized growth

COc1cccc(NC(=S)NC2CC(C)CC(C)(C)C2)c1 (stereo unspecified)
inactive: locus YAR019C, strain CDC15, stronger effect = lower value 0.986 | locus YBL105C, strain PKC1, stronger effect = lower value 0.986 | locus YBR135W, strain CKS1, stronger effect = lower value 0.973 | locus YBR136W, strain MEC1, stronger effect = lower value 0.985 | locus YBR160W, strain CDC28, stronger effect = lower value 0.978 | locus YDL017W, strain CDC7, stronger effect = lower value 0.984 | locus YDL028C, strain MPS1, stronger effect = lower value 0.99 | locus YDL101C, strain DUN1, stronger effect = lower value 0.975 | locus YDL108W, strain KIN28, stronger effect = lower value 0.989 | locus YDL132W, strain cdc53, stronger effect = lower value 0.984 | locus YDL214C, strain PRR2, stronger effect = lower value 0.986 | locus YDR052C, strain DBF4, stronger effect = lower value 0.99 | locus YDR054C, strain cdc34, stronger effect = lower value 0.967 | locus YDR226W, strain ADK1, stronger effect = lower value 0.972 | locus YDR477W, strain SNF1, stronger effect = lower value 0.98 | locus YER123W, strain YCK3, stronger effect = lower value 0.962 | locus YER133W, strain GLC7, stronger effect = lower value 0.962 | locus YFL009W, strain cdc4, stronger effect = lower value 0.98 | locus YFL029C, strain CAK1, stronger effect = lower value 0.99 | locus YFR003C, strain YPI1, stronger effect = lower value 0.984 | locus YFR019W, strain FAB1, stronger effect = lower value 1.02 | locus YFR028C, strain CDC14, stronger effect = lower value 0.966 | locus YGR040W, strain KSS1, stronger effect = lower value 0.979 | locus YGR052W, strain FMP48, stronger effect = lower value 1.02 | locus YGR092W, strain DBF2, stronger effect = lower value 0.895 | locus YHR030C, strain SLT2, stronger effect = lower value 0.927 | locus YHR079C, strain IRE1, stronger effect = lower value 0.922 | locus YHR082C, strain KSP1, stronger effect = lower value 1.08 | locus YHR205W, strain SCH9, stronger effect = lower value 0.995 | locus YIL147C, strain SLN1, stronger effect = lower value 0.981 | locus YJL095W, strain BCK1, stronger effect = lower value 0.929 | locus YJL128C, strain PBS2, stronger effect = lower value 0.954 | locus YJL157C, strain FAR1, stronger effect = lower value 0.976 | locus YJR016C, strain ILV3, stronger effect = lower value 0.986 | locus YJR066W, strain TOR1 (second series), stronger effect = lower value 0.979 | locus YJR066W, strain TOR1, stronger effect = lower value 1.07 | locus YKL048C, strain ELM1, stronger effect = lower value 0.989 | locus YKL067W, strain YNK1, stronger effect = lower value 0.983 | locus YKL101W, strain HSL1, stronger effect = lower value 0.996 | locus YKL193C, strain SDS22, stronger effect = lower value 0.981 | locus YKL203C, strain TOR2, stronger effect = lower value 1.03 | locus YLR113W, strain HOG1, stronger effect = lower value 0.957 | locus YLR133W, strain CKI1, stronger effect = lower value 0.979 | locus YLR403W, strain SFP1, stronger effect = lower value 0.938 | locus YML070W, strain DAK1, stronger effect = lower value 0.978 | locus YMR001C, strain CDC5, stronger effect = lower value 0.984 | locus YMR205C, strain PFK2 (second series), stronger effect = lower value 1 | locus YMR277W, strain FCP1, stronger effect = lower value 0.988 | locus YNL006W, strain LST8, stronger effect = lower value 0.984 | locus YNL020C, strain ARK1, stronger effect = lower value 0.974 | locus YNL161W, strain CBK1, stronger effect = lower value 0.971 | locus YNL183C, strain NPR1, stronger effect = lower value 1.07 | locus YNL207W, strain RIO2, stronger effect = lower value 0.967 | locus YNL222W, strain SSU72, stronger effect = lower value 1 | locus YNL307C, strain MCK1 (second series), stronger effect = lower value 0.977 | locus YOL078W, strain AVO1, stronger effect = lower value 0.985 | locus YOL136C, strain PFK27, stronger effect = lower value 0.964 | locus YOR061W, strain CKA2, stronger effect = lower value 0.986 | locus YOR119C, strain RIO1, stronger effect = lower value 1.04 | locus YOR231W, strain MKK1, stronger effect = lower value 1.05 | locus YOR329C, strain SCD5, stronger effect = lower value 0.984 | locus YPL031C, strain PHO85, stronger effect = lower value 0.973 | locus YPL153C, strain RAD53, stronger effect = lower value 0.964 | locus YPL204W, strain HRR25, stronger effect = lower value 0.949 | locus YPL209C, strain IPL1, stronger effect = lower value 0.99 | locus YPL256C, strain CLN2, stronger effect = lower value 0.984 | locus YPR025C, strain CCL1, stronger effect = lower value 0.988 | locus YPR106W, strain ISR1, stronger effect = lower value 0.994 | locus YPR111W, strain DBF20, stronger effect = lower value 0.991 | strain NNK1, stronger effect = lower value 0.982 | strain TSCII, stronger effect = lower value 0.976
